From PubChem BioAssay AID504329 (Southern Research Specialized Biocontainment Screening …, 2011) come the findings set out here.

SMILES strings stand for the structures. In all, about 340,000 compounds went through this assay and about 1,000 (0.29%) were called active. Not all results are given here. Results with a measured potency or affinity are listed apart. Unmarked numbers belong to inactive results. No stated cut-off is given here; in the data, inconclusive means inhibition above about 27% without an active follow-up result; inactive means below that.

The assay in a line: H1N1 influenza NS1A inhibitors, functional cell based assay (AID 504329). As to conditions: percent inhibition, at 12.5 µM, active compounds read high.
As usually defined, the inhibition is the drop in the measured response relative to a control, in per cent. On to `CC(C)Oc1ccc(S(=O)(=O)N2CCCCC2)cc1NC(=O)CN1C(=O)NC(C)(C2CC2)C1=O` (stereo not drawn), for which the inhibition was -3.52%. Next, `O=C(C1CCN(S(=O)(=O)c2ccccc2)CC1)N1CCCCCC1`: 12.9%; `CC(C)(C)C(=O)CSc1nc2ncc(Br)cc2[nH]1`: 0.51%; `Cc1ccc(NC(=O)c2cn(-c3cccc(C)n3)cn2)cc1`: -6.72%. For `COC(=O)c1ccc(NC(=O)c2cn(-c3cccc(C)n3)cn2)cc1`, the inhibition is -7.7%.

In the case of `Cc1cccc(-n2cnc(C(=O)N/N=C/c3ccccc3)c2)n1`, the inhibition is -4.63%. Consider `C/C(=N/NC(=O)c1cn(-c2cccc(C)n2)cn1)c1ccc(C)cc1`, for which the inhibition is 3.85%. For `COc1ccc(OC)c(NC(=O)COC(=O)[C@H](Cc2ccccc2)NC(=O)c2ccco2)c1`, the inhibition was -3.78%. For `O=C(c1ccc(Cn2c(=S)[nH]c3ccc(N4CCOCC4)cc3c2=O)cc1)N1CCN(c2ccc(F)cc2)CC1`, the inhibition was -6.32%. For `COc1cc(CN(C)C)cc(C=O)c1O`, the inhibition is 1.87%. For the compound `Nc1nc2cc(Br)ccc2o1`, the inhibition was -24.5%. Next, `COc1cc(C(C)=O)ccc1OCC(=O)Nc1cc(Cl)ccc1-n1cncn1`: -5.4%; `O=C(NCC(=O)N(c1ccc(F)cc1)C(C(=O)NC1CCCC1)c1cccnc1)c1cccs1` (stereo not drawn): -7.6%. In the case of `O=C(CN1C(=O)c2cccnc2Oc2ccc(Cl)cc21)N1CCCC1`, the inhibition is -12.6%. `O=C1c2ccccc2CN1CCNS(=O)(=O)c1ccc2ccccc2c1`: the inhibition was 0.05%. Next, `CCN(Cc1nc2cc(Cl)ccc2c(=O)[nH]1)C(=O)c1cc2c(s1)CCCCC2`: -9.24%; `CC1(C(=O)NCc2cc(F)cc(C(F)(F)F)c2)C=CC2(CCCCC2)N1C(=O)c1ccccc1` (stereo not drawn): -9.29%; `CS(=O)(=O)N(CC(=O)NCC1CCCO1)Cc1ccc(Cl)cc1` (stereo not drawn): -3.33%. The value for `O=C(NNc1c2ccccc2nc2ccccc12)c1ccccc1Cl` was -1.62%; that for `O=C(NNc1c2ccccc2nc2ccccc12)c1ccccc1O` was -2.01%. Next, `Cc1cccc(C)c1NC(=O)CN(C)C(=O)C(c1ccccc1)c1ccccc1`: -4.5%. `COc1ccc(COC(=O)CCS(=O)(=O)c2ccc(C)cc2)cc1F`: the inhibition was -5.19%.

`CCN(CC)CCCNc1ccc2ncn3c4ccc(O)cc4c(=O)c1c23`: the inhibition is 18.1%. Turning to `CCN(CC)CCNc1ccc(CO)c2sc3ccccc3c(=O)c12`, the inhibition was -1.15%. The value for `CN(C)CCNc1ccc(CO)c2sc3ccc(O)cc3c(=O)c12` was 21.9%; that for `CN(C)CCNc1ccc(CO)c2oc3ccc(O)cc3c(=O)c12` was 2.86%. Next, `CCOC(=O)N1CCN(C(=O)CN(C)S(=O)(=O)c2ccc3c(c2)c(=O)n(C)c(=O)n3C)CC1`: 1.25%; `CCn1nc(C)c(/C=N\NC(=O)c2cccc(OC)c2)c1C`: -6.26%; `O=C(Nc1cccnc1)C1CCN(S(=O)(=O)c2cccc3nonc23)CC1`: 7.53%. The value for `CCOc1cc(/C=C2\SC(=S)N(Nc3ccccc3)C2=O)ccc1O` was -19.7%.

Regarding `COc1cc(/C=C2\SC(=S)N(Nc3ccccc3)C2=O)ccc1O`, the inhibition was 16.4%. Next, `N#CC1=C2SCCN2C(=O)C(C#N)C12CCCCC2` (stereo not drawn): -0.17%; `Cc1cc(C)c2oc(=O)cc(CN3CCN(Cc4ccccc4)CC3)c2c1`: 0.54%; `COc1cccc(-n2c(SCC(=O)NCc3cccs3)nc3ccccc3c2=O)c1`: 0.54%. Turning to `O=C(c1ccc(F)cc1)N1CCC(C(=O)N2CCN(S(=O)(=O)c3cccc(Cl)c3)CC2)CC1`, the inhibition was -5.53%. Regarding `CCOCCc1nnc(NC(=O)CN2C(=O)c3ccccc3C2=O)s1`, the inhibition was -7.03%. As to `CN(C)c1ncc(C2=C(Cl)C(=O)C(N3CCCC3)=C(Cl)C2=O)s1`, the inhibition is 8.59%.

As for `CN1CCN(C2=C(Cl)C(=O)C(c3cnc(N4CCCCC4)s3)=C(Cl)C2=O)CC1`, the inhibition is 18.9%. Take `COc1ccc(C(=O)C2CN(C)CC2c2ccc(Cl)cc2)cc1` (stereo not drawn): the inhibition is -2.24%. Next, `CN1CC(C(=O)c2ccc(Cl)cc2)C(c2ccccc2)C1` (stereo not drawn): -3.51%; `O=[N+]([O-])c1ccc2nc(N3CCCC3)sc2c1`: -13.2%; `COc1cc(Cl)c(C)cc1N1C(=O)CN(Cc2ccccc2)C1=S`: -3.41%.

As to `CN1CCN(c2ccc(NC(=O)COc3ccccc3[N+](=O)[O-])cc2)CC1`, the inhibition is 0.13%. The value for `NS(=O)(=O)c1ccc(NC(=O)COC(=O)C2CCCCC2)cc1` was -11.2%. `CC(=O)Nc1ccc(NC(=O)COC(=O)C2CCCCC2)cc1`: the inhibition was -9.9%. The value for `Cc1ccc(S(=O)(=O)N2CC(O)C[C@H]2C(=O)OCC(=O)N2CCN(c3ccc(F)cc3)CC2)cc1C` (stereo partly drawn) was -4.2%; that for `Cc1ccc(S(=O)(=O)N2CC(O)C[C@H]2C(=O)OCC(=O)Nc2ccc(N3CCOCC3)cc2)cc1C` (stereo partly drawn) was -8.01%; that for `O=C(COc1cc(F)ccc1[N+](=O)[O-])Nc1ccc(N2CCOCC2)cc1` was 6.79%. The value for `COc1ccc(NC(=O)CNCCC2=CCCCC2)cc1` was -5.53%; that for `O=C(CNCCC1=CCCCC1)Nc1ccccc1N1CCCCCC1` was -4.99%; that for `COCc1cc(=O)[nH]c(SCC(=O)N2CCOCC2)n1` was -7.79%. Next, `CC(=O)NC(CC(=O)OCC(=O)N1CCN(S(=O)(=O)c2ccc(Cl)cc2)CC1)c1ccccc1` (stereo not drawn): -16.1%; `COCCN(C(=O)CSc1nnc(-c2ccncc2)n1C)c1c(N)n(CC(C)C)c(=O)[nH]c1=O`: -15.9%. For `CCSc1oc(-c2ccco2)nc1S(=O)(=O)c1ccc(F)cc1`, the inhibition is 5.79%. The value for `c1ccc(COc2ccccc2CNC2CCCC2)cc1` was 0.14%; that for `O=C(/C=C/c1ccc(Cl)cc1)NCCCN1CCOCC1` was -7.22%; that for `CCC(Sc1nc2cc(OC)c(OC)cc2c(=O)n1CCc1ccc(OC)c(OC)c1)C(=O)NCCOC` (stereo not drawn) was 7.7%. Next, `COc1ccc(Cn2c(CCC(=O)NCc3ccco3)nc3cccnc32)cc1`: 0.67%.
